KB-3-1 cytotox: kills parental KB-3-1 adenocarcinoma cells; Potency, µM (series often up to 46.1 µM), hits mostly cytotoxic; hit rate 1.4% among 400,000; KB-3-1 viability, CellTiter-Glo ATP luminescence, 72 h; also: nearly all actives have a fitted effect of over 60% in size
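Cytotoxicity measured as CellTiter-Glo luminescence after 72 h at 37 C. Compound titrations were pinned onto drug-naive KB-3-1 parental adenocarcinoma cells grown in DMEM with 10% FBS, and normalized data fitted to concentration-response curves.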
KB-V1 MDR tox: KB-V1 MDR subline cytotoxicity | Potency, µM (top dose mostly 46.1 µM), hits mostly cytotoxic | KB-V1 MDR cells viability, CellTiter-Glo, 72 h | hit rate 3.4% among 400,000; also: nearly all actives have a fitted effect of over 60% in size
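Cells of the MDR subline KB-V1 are plated, dosed with compound at multiple concentrations, and incubated 72 h at 37 degrees C; CellTiter-Glo is then added and luminescence read after 10 min.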
HT1080 IDH1KD tx: kills HT-1080 cells with IDH1 knockdown. Potency, µM (series often up to 46.1 µM), for inactives: at the top dose activity, negative = toxicity, actives largely listed as cytotoxic. HT-1080 IDH1 knockdown viability, ATP luminescence, 48 h. hit rate 2% among 360,000;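 also: 0% = DMSO wells and -100% = cell-free medium wells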
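Assay cells: HT-1080 with IDH1 knockdown, 750 per well, RPMI/5% FBS. Exposure: 48 h at 37 °C following 2 h pre-incubation. Read: CellTiter-Glo luminescence; fitted concentration-response, curve class assigned.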
DT40 TDP1 no CPT: qHTS for Inhibitors of human tyrosyl-DNA phosphodiesterase 1 (TDP1): qHTS in cells in absence of CPT; DT40 Tdp1-/- hTDP1 cells, no CPT, ATP luminescence, 48 h; Potency, µM (doses to about 46.2 µM), for inactives: at the highest dose activity change, negative = growth inhibition, actives largely listed as inhibitors; hit rate 15% among 420,000; AID 686978, 2013; also: nearly all actives have a fitted effect of over 55% in size
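Chicken DT40 Tdp1-/- cells stably complemented with human TDP1 were seeded at 400 cells/well with DMSO in place of 20 nM camptothecin. After compound pinning, cells grew at least 48 hr at 37 °C; viability read by CellTiter-Glo luminescence.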
TDP1 cell CPT: DT40-hTDP1 cell growth loss with CPT | chicken DT40 Tdp1-/-;hTDP1 cells + 20 nM CPT, ATP luminescence, 48 h | Potency, µM (series often up to 46.2 µM), for the others: at the top dose activity change, negative = growth inhibition, actives largely listed as inhibitors | hit rate 12% among 420,000; also: nearly all actives have a fitted effect of over 55% in size
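Cell growth measured by CellTiter-Glo luminescence after a minimum 48 h, 37 C compound exposure with 20 nM CPT in Tdp1-knockout DT40 cells stably expressing hTDP1, seeded 400/well; qHTS titration format.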
HT1080-NT tox: kills 2HG-producing HT-1080-NT fibrosarcoma cells | hit rate 1.6% among 360,000 | HT-1080-NT fibrosarcoma viability, CellTiter-Glo ATP luminescence, 48 h | Potency, µM (titrated, usually from 46.1 µM), for inactives: at the highest dose activity, negative = less viability, most hits filed as cytotoxic | AID 686970;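 also: NT is the 2HG producing partner of a matched IDH1 knockdown line; 0% = DMSO-treated cells and -100% = media-only wells without cells; nearly all actives have a fitted effect of over 55% in size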
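Fibrosarcoma NT cells, 750 per well in 5% FBS RPMI, were exposed to compound for 48 hours. Viability: CellTiter-Glo luminescence.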
Numbers without * were called inactive; i = inactive; ? = inconclusive; / = no result given. Compounds with a hit are over-represented: about 19% of the library has one in this group of screens. Calls follow the shape of the dose curve; as a rule, active = well fitted curve in the direction sought with a large enough effect; inconclusive = small, poorly fitted or top-dose-only effect, or another doubt; inactive = no such curve, though single readings can be large; an effect the other way counts as inactive or inconclusive. Unless noted, % is scaled to controls: 0 for no effect and ±100 for the full control effect; potency is read from the fitted curve at half-maximal effect.

SMILES	KB-3-1 cytotox	KB-V1 MDR tox	HT1080 IDH1KD tx	DT40 TDP1 no CPT	TDP1 cell CPT	HT1080-NT tox
Cc1ccc(NC(=O)c2c(C(F)(F)F)nn(C)c2SCc2cccc(C(F)(F)F)c2)cc1C	?	i	-20%	4.1µM*	7.3µM*	-14%
COc1ccc(-n2ncc3c(=O)n(CC(=O)N4CCCc5ccccc54)cnc32)cc1	?	?	3%	23µM*	?	-1%
O=C(Cc1ccc(S(=O)(=O)N2CCOCC2)s1)N1CCN(c2cccc(C(F)(F)F)c2)CC1	i	i	-21%	3.7µM*	7.3µM*	-25%
COc1ccc(OC)c(NS(=O)(=O)c2ccccc2)c1	i	i	/	-25%	?	/
CCCn1c(=O)c2sccc2n2c(CCCC(=O)N3CCN(c4ccccc4)CC3)nnc12	/	/	/	16µM*	?	/
CCn1c(-c2ccccc2F)nc2cc(NC(C)=O)cc(C(=O)N3CCC[C@H]3C(=O)OC)c21	/	/	/	-3%	2%	/
CC(Sc1nnc(CN2CCCC2)n1Cc1ccccc1)C(=O)Nc1ccc(F)cc1Cl (configuration not stated)	i	i	1%	26µM*	18µM*	-4%
O=C(CSc1ncccn1)N1CCN(C(c2ccccc2)c2ccccc2)CC1	i	18µM*	13%	?	?	?
Cc1ccc2c(=O)n3c(nc2c1)C(Cc1ccccc1)NC(=O)c1cc2ccccc2cc1-3 (configuration not stated)	12µM*	?	5.8µM*	?	?	6.5µM*
COc1ccccc1-c1noc2c1C(=O)N(Cc1cn(-c3ccc(Cl)cc3)nn1)CC2	?	i	-26%	23µM*	?	-22%
CC1(C)CC(=O)C2=C(C1)OC(N)=C(C#N)C2c1cccs1 (configuration not stated)	i	i	5%	?	-24%	24%
O=[N+]([O-])c1ccc2nc(-c3ccccc3)[nH]c2c1	i	i	-22%	?	?	-19%
COc1ccc(NS(=O)(=O)c2cccc(C(=O)O)c2)cc1	i	i	-7%	-3%	3%	6%
Cc1c(C)c2c(OCC(=O)NCc3ccccn3)cc3c(c2oc1=O)CCC(C)(C)O3	i	?	-4%	16µM*	15µM*	-5%
OC(c1ccc(F)cc1)C(CN1CCOCC1)c1ccccc1 (configuration not stated)	i	i	5%	?	-30%	2%
O=C(NCc1cccc(Cl)c1)C1Cc2c(-c3ccccc3Oc3ccccc3)ccnc2O1 (configuration not stated)	i	?	?	?	23µM*	?
Cc1onc(-c2ccccc2Cl)c1C(=O)N(Cc1nc(-c2ccccc2)no1)C1CCCCC1	?	18µM*	?	18µM*	?	-8%
CN(CC(=O)Nc1cccc(F)c1)C(=O)c1cccc(-n2cccc2)c1	i	?	-4%	?	-7%	-1%
CC(C)Oc1ccc(C(=O)Nc2nnc(C3=COCCO3)o2)cc1	?	i	-4%	?	18µM*	0%
CCOC(=O)c1ccc(Nc2nc3ccc(C(=O)c4ccccc4)cc3n3c(C)nnc23)cc1	i	?	/	-18%	-22%	/
Cc1ccc2nc(C(F)(F)F)c(C#N)c(N)c2c1	?	?	10µM*	16µM*	21µM*	?
O=C1C2CCCCN2C(=O)N1CCCCN1CCN(c2cccc(C(F)(F)F)c2)CC1 (configuration not stated)	i	i	-3%	?	10µM*	-24%
COc1ccccc1Nc1nnc(SCc2nnc(-c3cc(OC)c(OC)c(OC)c3)o2)s1	i	?	-7%	21µM*	21µM*	-1%
O=C(CN1C(=O)C(c2ccccc2)Oc2cccnc21)NCc1ccccc1F (configuration not stated)	i	i	-5%	?	21µM*	-5%
CC1C(=O)CC2C3(C)CCC2(C(C)C(=O)O)C(=O)C13 (configuration not stated)	/	/	/	-10%	-4%	/
SMILES	KB-3-1 cytotox	KB-V1 MDR tox	HT1080 IDH1KD tx	DT40 TDP1 no CPT	TDP1 cell CPT	HT1080-NT tox
O=C(Cn1ccc2ccccc2c1=O)NCCC(=O)N1CCN(c2ccccc2)CC1	i	i	3%	-11%	-6%	-2%
COc1ccc(OC)c(NC(=O)c2oc(=O)c3ccccc3c2-c2ccccc2)c1	?	i	/	21µM*	?	/
Cc1ccc(NC(=O)c2ccccc2OCC(=O)Nc2ccccc2F)cc1S(=O)(=O)N(C)C	5.2µM*	?	?	21µM*	16µM*	-24%
CCOC(=O)c1cc(C)n(CC2CCC(C(=O)Nc3ccc(C)c(F)c3)CC2)c1C (configuration not stated)	/	/	/	-27%	?	/
CC/C(=C/c1ccccc1)c1cccc2[nH]c3c(OC)cccc3c12	?	?	?	?	21µM*	?
O=C(COc1ccc(Br)cc1)Nc1cccc2cccnc12	i	i	/	?	?	/
c1csc(Cn2c(-c3cccs3)nc3ccccc32)c1	?	21µM*	-11%	-17%	?	1%
CS(=O)(=O)c1cccc(C(=O)Nc2ccc(S(=O)(=O)N3CCCCC3)cc2)c1	i	i	-16%	18µM*	10µM*	-9%
Cc1ccc(-n2nc(CO)c(C(=O)NCCCCc3ccccc3)n2)cc1	/	/	/	?	-25%	/
CCOc1ccc(C(C)=O)cc1COC(=O)c1cc([N+](=O)[O-])ccc1N1CCOCC1	i	i	-18%	?	23µM*	-2%
COc1ccc(/C=C2\N=C(SC)N(C)C2=O)cc1	i	?	9%	-3%	-3%	7%
CN(CC(=O)Nc1ccccc1Oc1ccccc1)Cc1ccccc1F	i	?	-1%	?	?	1%
COc1ccc(CNCC(O)(c2ccc(F)cc2)c2ccc(F)cc2)cc1OC	?	i	?	16µM*	?	?
COc1ccc(-c2cc(=O)oc3cc(OC(C)C(=O)NCCCn4ccnc4)ccc23)cc1 (configuration not stated)	i	i	-9%	21µM*	18µM*	-10%
COc1ccc(-c2nc(SC(C)C(=O)NC3CC3)n[nH]2)cc1 (configuration not stated)	i	i	2%	1%	2%	10%
CCCCc1ccc(Nc2nc(N3CCOCC3)nc(N3CCOCC3)n2)cc1	i	i	?	?	?	-21%

Bioassay records deposited in PubChem BioAssay by National Center for Advancing Translational Sciences (NCATS).
